TRHR PAM: allosterically enhances the human TRH receptor. TRHR cells, fluo-8 calcium fluorescence, EC20 TRH enhancement. AID 493056. hit rate 0.66% among 360,000. enhancement, % at 2 µM; in the data active = enhancement above about 30%
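TRHR-expressing cells loaded with fluo-8 calcium dye were read kinetically (ex 480/em 530) during compound addition, then stimulated with an EC20 of TRH (10 nM final). Enhancement of the Gq-mediated intracellular calcium response was scored.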
TRHR ag: activates the human TRH receptor | P34981 | activation, % at 2 µM | TRHR cells, calcium flux fluo-8, FDSS agonist mode | hit rate 0.18% among 360,000 | AID 493084
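Agonist-mode FDSS calcium read (Ex 480/Em 530, 1 s cycles) in 1536-well TRHR cells with fluo-8 dye, after 10-cycle baseline and 23 nL compound addition; TRH at EC20 (10 nM final) added afterwards for the enhancer phase.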
D1 ag: human D1 receptor agonism; HEK293 T-REx D1 cells, calcium flux, agonist mode; activation, % at 2 µM; hit rate 1% among 360,000; AID 504660
Target sequence (P21728 whole entry, looked up): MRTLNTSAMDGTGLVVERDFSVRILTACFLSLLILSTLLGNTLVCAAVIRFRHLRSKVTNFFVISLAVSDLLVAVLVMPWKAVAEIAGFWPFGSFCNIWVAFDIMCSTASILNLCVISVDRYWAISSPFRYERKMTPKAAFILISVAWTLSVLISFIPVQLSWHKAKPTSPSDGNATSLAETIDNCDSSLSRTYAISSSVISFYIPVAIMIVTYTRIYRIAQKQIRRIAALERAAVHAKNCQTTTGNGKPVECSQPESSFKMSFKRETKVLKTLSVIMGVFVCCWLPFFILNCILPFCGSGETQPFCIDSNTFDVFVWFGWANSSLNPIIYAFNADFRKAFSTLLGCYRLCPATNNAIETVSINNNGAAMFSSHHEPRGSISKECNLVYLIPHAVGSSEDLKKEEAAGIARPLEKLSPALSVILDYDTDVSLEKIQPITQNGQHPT
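Inducible HEK293 T-REx D1 cells, force-coupled to calcium signalling, were plated at 4000 cells/well with tetracycline and held overnight at 30 C. After no-wash calcium dye loading, compound-evoked calcium rise over 180 s flagged agonists.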
D1 PAM: potentiators of human D1 dopamine receptor | P21728 | HEK293 TREx D1 cells, calcium flux, dopamine EC20 potentiation | potentiation, % at 10 µM | hit rate 0.036% among 360,000; in the data active = potentiation above about 30%
D1 antag: antagonists of human D1 dopamine receptor. P21728. HEK293 TREx D1 cells, calcium flux, dopamine EC80; active compounds read low. activity change, negative = inhibition, % at 10 µM. hit rate 3.2% among 360,000; in the data active = activity change below about -30%
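Compound effects on dopamine-evoked calcium signalling were measured in tetracycline-induced HEK293 Trex D1 cells. Dopamine at EC80 followed a 180 s compound pre-read, and fluorescence was tracked kinetically for 180 s more.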
Large screens that a line does not name were inactive; ! = repeats disagree. Hits are enriched below; roughly 4.7% of the tested compounds scored in any of these assays. Cut-off read from the data, not from the text of the source, unless noted: active = activation above about 30%; inactive = the rest.

O=C(OCc1ccccc1)/C(=C(\O)c1ccccc1Br)c1ccc(-c2ccccc2)cn1	none
COc1ccc2oc(C(=O)OCC(=O)N(C)C3CCS(=O)(=O)C3)c(C)c2c1 (stereo not given)	none
CCc1ccc(CN(C)C(=O)c2cc(COc3cc(C)c(Cl)c(C)c3)on2)nc1	none
Cc1cccc2cc(CN(Cc3ccco3)C(=O)c3ccncc3)c(=O)[nH]c12	D1 antag -70
O=C(NCCc1nc2ccccc2n1CCOc1ccc(Cl)cc1)C1CCCCC1	none
COc1cc(NS(=O)(=O)c2ccc3c(c2)CCN3S(C)(=O)=O)cc(OC)c1	none
CCCCCCn1c(=O)c(F)cn(Cc2ccc(OC)c([N+](=O)[O-])c2)c1=O	none
CCOC(=O)c1cccc(NC(=O)c2cc3sccc3n2C)c1	D1 antag -32
COc1ccc(C(C)=O)cc1COc1ccccc1[N+](=O)[O-]	none
CCN(CC)c1ccc(/C=C2/C(=O)c3ccc(C(=O)O)cc3C2=O)cc1	TRHR PAM 41, TRHR ag 188, D1 ag 261
Cc1ccccc1NC(=O)CSC1=Nc2ccccc2C2=NC(Cc3ccccc3)C(=O)N12 (stereo not given)	none
CC(=O)c1cccc(NC(c2ccc(F)cc2)c2nnc(-c3ccccc3)o2)c1 (stereo not given)	none
CC1CC(C)CN(C(=O)CN2C(=O)NC(c3ccccc3)(c3ccccc3)C2=O)C1 (stereo not given)	none
O=C(Cc1ccccc1F)Nc1nc(-c2cccs2)cs1	none
O=C(N/N=C(\c1ccccc1)c1cccnc1)c1cccc(F)c1	D1 antag -41
COc1ccc(CC(=O)Nc2nnc(CC(C)C)s2)cc1S(=O)(=O)N1CCOCC1	none
Cn1cnc(C(=O)N2CCN(c3ccccc3)CC2)c1C(=O)N1CCN(c2ccccc2)CC1	D1 antag -39
COc1cccc(N(CC(=O)NC(C)(C)C)C(=O)C2CSC(=O)C2)c1 (stereo not given)	none
CSc1nn(Cc2cccc(Cl)c2)c(N(C(C)=O)C(C)=O)c1S(=O)(=O)c1ccccc1	D1 antag -61
Cc1cccc(-c2nc3nc(C)cc(NCc4ccccc4Cl)n3n2)c1	none
Clc1cccc(N2CCN(c3c4c(nc5nncn35)CCC4)CC2)c1	none
COc1ccc(-n2c(SCC(=O)N3CCCc4ccccc43)nc3c([nH]c4ccccc43)c2=O)cc1	none
CC(C(=O)Nc1ccccc1)N1C(=O)c2ccccc2C1=O (stereo not given)	TRHR PAM 32
COc1cccc(NC(=O)c2cnc(SCC(=O)N3CCOCC3)n(C)c2=O)c1	none (no result: D1 antag)
COc1ccc(C(C)=O)cc1CSc1nnnn1-c1ccc(O)cc1	D1 antag -35.1
CCOC(=O)c1c(C)[nH]c(C)c1S(=O)(=O)NCCN1CCN(c2ccccc2F)CC1	D1 antag -79
Cc1ccc(S(=O)(=O)N2CCN(c3ncnc4sccc34)CC2)cc1C	none
COc1ccc(OCC(O)Cn2c(=N)n(CCN3CCCCC3)c3ccccc32)cc1 (stereo not given)	none
COc1cccc(CNC(=O)c2cccc(NC(=O)C3=C(C)OCCS3)c2)c1	D1 antag -40.1
COCCCNC(=O)c1cn(CC(C)C)c(=O)c2c1c1ccccc1n2C	none
Cc1ccc(C(=O)N(C)c2nnc(-c3ccncc3)s2)cc1	D1 antag -30
CCOC1(OCC)N=C(N)C2(C#N)C(c3cccc(C)c3)C12C#N (stereo not given)	D1 antag -82
COc1ccc(-n2c(SCC(=O)Nc3cc(C)cc(C)c3)nc3c(oc4ccccc43)c2=O)cc1	none
CCn1cc(C(=O)N2CCN(c3cccc(Cl)c3)CC2)c(=O)c2cc(S(=O)(=O)N3CCC(C)CC3)ccc21	none
N/C(CC(=O)NC1CCCCC1)=N\OCC(=O)Nc1ccc(Cl)c(Cl)c1	D1 antag -94
O=C(NCc1ccccn1)c1cc2cc(Br)ccc2oc1=O	D1 antag -68.0
Cc1ccc(F)cc1NC(=O)CCOc1ccccc1	D1 antag -31.0
Cc1ccccc1OCCC(=O)Nc1cc(S(=O)(=O)N2CCOCC2)ccc1OC(C)C	none
C/C(=N/NC(=O)C1CCCN1C(=O)c1ccc([N+](=O)[O-])cc1)c1ccc(Br)cc1 (stereo not given)	TRHR PAM 35
O=C(N/N=C\c1c(O)ccc2ccccc12)c1ccc(Cn2cccn2)o1	D1 antag -30.2
CCOC(=O)/C=C/C(=O)OCC(=O)Nc1ccc([N+](=O)[O-])cc1	D1 antag -32.7
Cc1ccc(C(=O)Nc2cccc(N3C(=O)C4CCC(C)CC4C3=O)c2)cc1 (stereo not given)	TRHR PAM 33
COc1ccc(NC(=O)CNC(=O)C23CC4CC(CC(C4)C2)C3)c(OC)c1	none
Cc1ccc(-c2c(C#N)c(N)nc3c2CCCCCC3)o1	none
CCCn1c(N)c(C(=O)COC(=O)CCNS(=O)(=O)c2ccccc2F)c(=O)[nH]c1=O	none
O=C(Nc1cccc([N+](=O)[O-])c1)C1CCN(C(=O)Cc2ccccc2)CC1	D1 antag -30
C/C(=N\NC(=S)NCCc1ccccc1)c1ccc(O)cc1O	D1 antag -39 (no result: D1 PAM)
CCOC(=O)c1ccc(-c2ccc(/C=C(\C#N)c3nc4ccc(C)cc4[nH]3)o2)cc1	TRHR ag 120, D1 ag 270
Cc1ccc(C2=NN(C(=O)C3CCCO3)C(c3ccco3)C2)cc1 (stereo not given)	none
Fc1ccc(NC(=S)N2CCN(c3cccc(C(F)(F)F)c3)CC2)cc1	D1 antag -38
CCOc1ccccc1CN1CCC(Oc2cccc(C(=O)NCCOC)c2)CC1	D1 antag -48
Nc1cc(S(=O)(=O)Nc2ccc(Cl)cc2)ccc1N1CCOCC1	none
Cn1c(=O)c2c(ncn2CCOc2cccc(Br)c2)n(C)c1=O	none
NC(=O)c1cc(Cl)cn(-c2ccccc2)c1=O	D1 antag -48 (no result: D1 PAM)
Cc1nc(CSc2nsc(/C=C/N(C)C)c2C#N)cs1	D1 ag 31.0
COc1ccc(OC)c(-c2cc(C(=O)Nc3sc4c(c3C#N)CCC(C)C4)c3ccccc3n2)c1 (stereo not given)	D1 antag -47
CC(C)OP(=O)(c1ccc(N(C)C)cc1)C(Nc1ccccc1)c1cccnc1 (stereo not given)	D1 antag -31
Cc1oc(-c2ccc(Cl)cc2)nc1CN1CCC(C(=O)NCCCN2CCN(c3cccc(Cl)c3)CC2)CC1	D1 ag 49, D1 antag -45
CCOC(=O)C1=C(CS(=O)(=O)c2ccc(C)c(C)c2)NC(=O)NC1c1ccccc1OCC (stereo not given)	none
N=c1n(CCN2CCCCC2)c2ccccc2n1CC(O)COc1ccc(Cl)cc1Cl (stereo not given)	D1 ag 194.9
COC(=O)c1c(NC(=O)CN2C(=O)C(=O)N(CC(C)C)C2=O)sc(C)c1C	none
N#C/C(=C\c1ccc(-c2ccc(F)cc2F)o1)c1nc2ccccc2[nH]1	TRHR ag 78, D1 ag 151
COc1ccc(-n2[nH]c(C)cc2=O)cc1	TRHR PAM 32.6
Cc1cc(C)c(Nc2nc3ccccc3n3c(C)nnc23)c(C)c1	none
